The campaign covered roughly 220,000 compounds. About 2,000 (0.91%) were called active. About 2% were inconclusive and are not listed. Rule as the data show it: inconclusive = inhibition above about 80% without an active follow-up result; inactive = below that; test concentration not stated here. The list is a sample of the results. Entries with a potency or affinity are not part of this list.

The assay in a line: M. tuberculosis H37Rv growth inhibitors, H37Rv strain (AID 1626).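 Also: bacteria incubated seven days before Alamar blue readout; 0% = bacteria only wells and 100% = bacteria with antibiotic wells.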 To be noted: stronger effect = higher value, concentration not given here.
What is called inhibition is the change of the read-out against control, counted positive when it falls. Regarding `CCC(C)NC(=O)CN(c1cc(C)ccc1OC)S(C)(=O)=O` (stereo not drawn), the inhibition is -5.3% (inactive).

With `CCOc1ccc(-c2nnc(N3CCCCC3)c3ccccc23)cc1`, the inhibition was -1.05% (inactive).

For the molecule `c1nc(NCC2(N3CCOCC3)CCCCC2)c2ccsc2n1`, the inhibition is -2.31% (inactive).

Regarding `O=S(=O)(c1ccccc1F)N1CCN(C(=S)NCc2ccccc2)CC1`, the inhibition was -2.02% (inactive).

Consider `O=C(Nc1cccc(F)c1)C1CCN(C(=O)c2ccc(Cl)cc2)CC1`, for which the inhibition is -0.97% (inactive).

For `CCN(CC(=O)Nc1ccc(C(=O)OC)cc1)Cc1ccccc1`, the inhibition is 7.78% (inactive).

Consider `COc1ccc(N2CC(C(=O)Nc3nnc(SCC(=O)c4ccccc4)s3)CC2=O)cc1` (stereo not drawn), for which the inhibition is 11.9% (inactive).

For `CCN(CC)CCC(c1ccc(N(C)C)cc1)c1c(OC)cc(OC)c2ccc(=O)oc12` (stereo not drawn), the inhibition was -0.96% (inactive).

With `CCN(CC)CCC(c1cc(OC)c(OC)c(OC)c1)c1c(OC)cc(OC)c2c(C)cc(=O)oc12` (stereo not drawn), the inhibition was -8.36% (inactive).

As to `CCN(CC)CCC(c1cc(OC)c(OC)c(OC)c1)c1c(OC)cc(OC)c2c(-c3ccccc3)cc(=O)oc12` (stereo not drawn), the inhibition is 12.6% (inactive).

Take `CCN(CC)CCC(c1cc(OC)c(OC)c(OC)c1)c1c(OC)cc(OC)c2ccc(=O)oc12` (stereo not drawn): the inhibition was -19% (inactive).

Regarding `Cc1ccc(CNc2ncccc2-c2nc3cc(Cl)ccc3o2)cc1`, the inhibition is -4.72% (inactive).

`COc1ccc(NC(=O)c2cccnc2Nc2ccc(OC)cc2)cc1`: the inhibition was 10.9% (inactive).

For `CN(C)CCCCCCCCCCC(=O)/C=N/O`, the inhibition is 7.54% (inactive).

In the case of `CCn1ncc(CN2CCN(Cc3ccc(OC)c(C)c3C)C(CCO)C2)c1C` (stereo not drawn), the inhibition was 3.6% (inactive).

As for `N[C@@H](Cc1c[nH]c2ccccc12)c1nnc(SCc2ccccc2)o1`, the inhibition was -10.5% (inactive).

Consider `CCOC(=O)COc1ccc2c3c(c(=O)oc2c1C)CCC3`, for which the inhibition was 76.7% (inactive).

For the molecule `Cc1cc2oc(=O)c3c(c2cc1OCc1nn[nH]n1)CCCC3`, the inhibition is -6.49% (inactive).

As for `COCCCn1c(SCC(=O)OC2CCCCC2)nnc1-c1ccco1`, the inhibition is -15.4% (inactive).

Regarding `Cc1ccccc1SCc1noc(C(=O)NCC2CCCO2)c1C(=O)O` (stereo not drawn), the inhibition is -6.27% (inactive).

For `COc1ccc(-n2c(O)c(C(C)=NCCCn3ccnc3)c(=O)[nH]c2=O)cc1`, the inhibition was -3.9% (inactive).

On to `O=C(Nc1ccc(NC(=S)NC(=O)c2cccs2)cc1)c1ccco1`, for which the inhibition is -2.57% (inactive).

For `O=C(OCC(=O)N(C1CCCCC1)C1CCCCC1)c1ccco1`, the inhibition is -7.12% (inactive).

With `CCc1[nH]nc2c1C1(CCOC1C)C(C#N)=C(N)O2` (stereo not drawn), the inhibition is -2.61% (inactive).

For `Cn1c(=O)[nH]c(=O)c2c1nc([N+](=O)[O-])n2Cc1ccccc1`, the inhibition is 72.1% (inactive).

Consider `CCCn1c(Sc2nc3c(c(=O)[nH]c(=O)n3C)n2CCC)nc2c1c(=O)[nH]c(=O)n2C`, for which the inhibition is 3.31% (inactive).

Take `CC(C(=O)c1ccccc1)N1C(=O)c2ccccc2C1=O` (stereo not drawn): the inhibition was -3.22% (inactive).

In the case of `N#Cc1cccnc1N1CCC(C(N)=O)CC1`, the inhibition was -8.98% (inactive).

Regarding `O=C(N/N=C/c1ccc2c(c1)OCO2)C(=O)Nc1ccc2ccccc2c1`, the inhibition was 1.96% (inactive).

`O=c1c2ccccc2nc(-c2ccc(Cl)cc2Cl)n1O`: the inhibition is 1.38% (inactive).

For the molecule `CSc1ccccc1NC(=O)c1ccc(C)o1`, the inhibition was -1.2% (inactive).

For the molecule `COc1ccc2c(c1)Sc1ccccc1N2CCN(C)C`, the inhibition was 2.43% (inactive).

Turning to `CN(C)CCCN1c2ccccc2Sc2ccccc21`, the inhibition is -4.11% (inactive).

`O=c1[nH]c2cccnc2c2ccsc12`: the inhibition was -1.93% (inactive).

On to `Cc1ccc(/C=N/N2CCN(c3ccncc3S(=O)(=O)N3CCCCC3)CC2)cc1`, for which the inhibition was 7.81% (inactive).

`Cc1cc2c(s1)CCCCC(=O)N2`: the inhibition is -2.34% (inactive).

In the case of `O=C1CCCc2sc3c(c2N1)CCCCC3`, the inhibition is -8.7% (inactive).

`Cc1cc(C(=O)NC(Cc2ccccc2)C(=O)O)c(C)o1` (stereo not drawn): the inhibition is 1.76% (inactive).

`O=C(CNC(=S)N(CCCN1CCOCC1)Cc1cccs1)NCCN1CCOCC1`: the inhibition is 5.22% (inactive).

On to `NC(=O)CN1C(=O)C2C3c4ccccc4C(c4ccccc43)C2C1=O` (stereo not drawn), for which the inhibition is 2.42% (inactive).

Regarding `CCNc1nc(NCC)nc(N/N=C/c2cc(OC)c(OC)c(OC)c2)n1`, the inhibition is -2.94% (inactive).

Consider `Cc1[nH]n(-c2ccccc2)c(=O)c1-c1ccccc1`, for which the inhibition was -7.21% (inactive).

Consider `Cc1cc(-c2c(C)[nH]n(-c3ccc(Cl)cc3)c2=O)n[nH]1`, for which the inhibition is 65.3% (inactive).

Turning to `CCOC(=O)C1=C(O)/C(=C/c2ccc(OCC(=O)O)c(OC)c2)SC1=Nc1ccc(OC)cc1`, the inhibition was 17.4% (inactive).

Take `COc1ccc(N2CCN(c3nc(Nc4ccc(C)c(F)c4)nc(N4CCCC4)n3)CC2)cc1`: the inhibition was 1.07% (inactive).

In the case of `CC(C)(C)Nc1nc(N2CCCC2)nc(N2CCCC2)n1`, the inhibition was 14.2% (inactive).

For `CCOc1ccc(Nc2nc(N3CCCC3)nc(N3CCN(c4ccc(OC)cc4)CC3)n2)cc1`, the inhibition is -4.38% (inactive).

On to `CCNc1nc(N2CCCC2)nc(N2CCCC2)n1`, for which the inhibition is 1.64% (inactive).

On to `O=C(NC(=S)NCCSc1ccccc1)c1cccnc1`, for which the inhibition was 4.56% (inactive).

As for `COc1ccc(S(=O)(=O)NC2CCCCC2)cc1-n1cnnn1`, the inhibition was -10.3% (inactive).

Regarding `Fc1cccc(Cl)c1/C=N/Nc1ccccn1`, the inhibition is 3.42% (inactive).

Consider `Cn1c(O)c(/C=C2/C=CC=N2)c(=O)[nH]c1=O`, for which the inhibition was 1.64% (inactive).

Turning to `COc1ccc(Cn2c(O)c(/C=N/NC(=O)c3ccccc3)c(=O)[nH]c2=O)cc1`, the inhibition is -2.76% (inactive).

Take `C=CCn1c(O)c(/C=C2/C=CC=N2)c(=O)[nH]c1=O`: the inhibition was 49% (inactive).

Turning to `O=c1[nH]c(=O)n(Cc2ccccc2Cl)c(O)c1C=Nc1ccc(F)cc1`, the inhibition is 3.81% (inactive).

As to `O=C(NC1CCCCC1)N1CCCc2ccccc21`, the inhibition is -7.82% (inactive).

In the case of `Cc1ccc(CC2C(=O)N(CC(=O)O)C(=O)C2C)cc1` (stereo not drawn), the inhibition was -14.9% (inactive).

Regarding `CCCCNC(=O)Nc1ccccn1`, the inhibition was -6.21% (inactive).

`O=C(Nc1ccccn1)C(=O)Nc1ccccn1`: the inhibition is -5% (inactive).

As to `CC(O)Cc1cn([C@@H](CCCCNC(=O)OC(C)(C)C)C(=O)N2CCN(C(=O)OC(C)(C)C)CC2)nn1` (stereo partly drawn), the inhibition is -10.7% (inactive).

For `CO/C=C/C#CC1(O)CCN(C)CC1`, the inhibition was -1.81% (inactive).

For the molecule `O=C(NCC1CCCO1)c1cc(C(=O)c2ccc(Cl)cc2Cl)c[nH]1` (stereo not drawn), the inhibition is 2.36% (inactive).

Consider `COCCCNC(=S)Nc1ccc(C)cc1`, for which the inhibition was -3.56% (inactive).

On to `COc1ccc(C(CCN2CCCC(C)C2)c2c(OC)cc(OC)c3c2OC(=O)CC3c2cc(OC)c(OC)c(OC)c2)cc1` (stereo not drawn), for which the inhibition was -7.36% (inactive).

On to `COc1ccc(C(CCN2CCCC(C)C2)c2c(OC)cc(OC)c3c(C)cc(=O)oc23)cc1` (stereo not drawn), for which the inhibition was 1.05% (inactive).

Turning to `COc1cc(OC)c2ccc(=O)oc2c1C(CCN1CCCC1)c1ccc(N(C)C)cc1` (stereo not drawn), the inhibition is -8.24% (inactive).

`CCCCCc1cc(=O)oc2c(C(CCN3CCN(c4ccccc4)CC3)c3ccc4c(c3)OCO4)c(OC)cc(OC)c12` (stereo not drawn): the inhibition was 22.5% (inactive).

`CCCCCc1cc(=O)oc2c(C(CCN3CCN(c4ccccc4)CC3)c3ccc(N(C)C)cc3)c(OC)cc(OC)c12` (stereo not drawn): the inhibition was 12.8% (inactive).

Take `COc1cc(OC)c2c(C)cc(=O)oc2c1C(CCN1CCOCC1)c1ccc(N(C)C)cc1` (stereo not drawn): the inhibition is -12.1% (inactive).

Turning to `COc1ccc(C(CCN2CCOCC2)c2c(OC)cc(OC)c3c(C)cc(=O)oc23)cc1` (stereo not drawn), the inhibition was -3.23% (inactive).

With `COc1cc(OC)c2ccc(=O)oc2c1C(CCN1CCCC(C)C1)c1ccc(N(C)C)cc1` (stereo not drawn), the inhibition is -10.1% (inactive).

As to `N/C(=N/OC(=O)c1ccccc1F)c1nonc1N`, the inhibition was 1.17% (inactive).

As for `S=C(NCC1CCCO1)N1CCN(Cc2ccccc2Cl)CC1` (stereo not drawn), the inhibition was -6.51% (inactive).

On to `CCOC(=O)c1cnn(CCOC(=O)c2ccccc2F)c1NC(=O)c1ccccc1F`, for which the inhibition was -4.26% (inactive).

Take `Clc1ccc(-c2c(C3=NCCCN3)nnn2-c2ccc(Cl)cc2)cc1`: the inhibition was 2.74% (inactive).

Regarding `Cc1cc(=O)[nH]c(SCc2nc3ccccc3n2Cc2ccccc2)n1`, the inhibition was -7.65% (inactive).

Take `Cc1ccc(C(=O)Cn2nnc(-c3cccs3)n2)cc1`: the inhibition was -5.53% (inactive).

Take `CCN1CCN(Cc2ccc(NC(=O)c3ccc(C)c(NC(=O)N4CCNC4=O)c3)cc2C(F)(F)F)CC1`: the inhibition was -4.19% (inactive).

In the case of `CCN1CCN(Cc2ccc(NC(=O)c3ccc(C)c(NC(=O)c4ccno4)c3)cc2C(F)(F)F)CC1`, the inhibition is 1.48% (inactive).

Regarding `CCN1CCN(Cc2ccc(NC(=O)c3ccc(C)c(NC(=O)c4cccc5[nH]ccc45)c3)cc2C(F)(F)F)CC1`, the inhibition is -5.49% (inactive).

In the case of `CCN1CCN(Cc2ccc(NC(=O)c3ccc(C)c(NC(=O)c4nccn4C)c3)cc2C(F)(F)F)CC1`, the inhibition is 2% (inactive).

In the case of `Cc1ccc(S(=O)(=O)N2CCOCC2)cc1NC(=O)CN1CCC(Cc2ccccc2)CC1`, the inhibition is 9.42% (inactive).

As to `CC1CCN(C(=O)COC(=O)c2cc(Cl)cc(Cl)c2N)CC1`, the inhibition is -13.4% (inactive).

Take `CCOC(=O)c1c(C)[nH]c(C)c1C(=O)COC(=O)c1cc2ccccc2cc1O`: the inhibition is -1.14% (inactive).

Regarding `Cc1cc(C(=O)OCC(=O)N2CC(C)CC(C)C2)c(C)o1` (stereo not drawn), the inhibition was -6.8% (inactive).

For the molecule `CC1CC(C)CN(C(=O)COC(=O)c2ccc[nH]c2=O)C1` (stereo not drawn), the inhibition is -10% (inactive).

Take `COc1cccc(C(=O)OCC(=O)c2c[nH]c3ccccc23)c1O`: the inhibition is 7.28% (inactive).

Regarding `CC(C)(C)C(=O)COC(=O)c1ccccc1O`, the inhibition was 10.3% (inactive).

Turning to `COc1cc2ccccc2cc1C(=O)OCC(=O)N1CCOCC1`, the inhibition is -12.6% (inactive).

Turning to `CC(=O)OCC(=O)c1c[nH]c2ccccc12`, the inhibition is -1.25% (inactive).

Consider `COc1ccccc1C/C(N)=N/OC(=O)c1ccc(C)c([N+](=O)[O-])c1`, for which the inhibition is 3.93% (inactive).

For the molecule `Cc1nnc(SCC(=O)N2CCN(S(=O)(=O)c3ccc(Cl)cc3)CC2)[nH]c1=O`, the inhibition is -6.4% (inactive).

`COc1ccc(C(=O)CSc2nnc(NC(=O)C3CC(=O)N(c4ccccc4C)C3)s2)cc1` (stereo not drawn): the inhibition was 2.7% (inactive).
